# Reference: publication PMC9574860, “Chemical Toolkit for PARK7: Potent, Selective, and High-Throughput” (Journal of Medicinal Chemistry, 2022)
# Out of some 7,900 compounds screened, about 400 (5.1%) showed an effect of 50% or more. What follows is part of a selection rich in strong results, with near analogues and random picks from the rest.
# Biological target: Parkinson's disease protein 7 (PARK7/DJ1) (human, UniProt Q99497)
# Assay: primary screen, percent inhibition; read as competition with a fluorescent probe by fluorescence polarization; higher = more effect of the substance
# Details: 100 µM
# Procedure: The screen was conducted using the conditions as described above in 1536-well plates (Corning 3724) with a reaction volume of 8 μL per well. The compound library containing 7887 covalent fragments was purchased at Enamine Ltd. and received as 100 mM DMSO stocks in 384 well LDV Echo plates (Labcyte LP-0200). Stock solutions of 0.26 μM PARK7 and 80 nM JYQ-107 were prepared. Using a Labcyte Echo550 acoustic dispenser, 8 nL of the DMSO stock solution of the library compounds was transferred from the source plates into the empty 1536-well screening plates to obtain a 100 μM final compound concentration. Next, PARK7 (6 μL, final concentration 0.2 μM) was dispensed using a Biotek MultiflowFX liquid dispenser and incubated for 2 h, followed by dispensing the probe JYQ-107 (2 μL, final concentration 20 nM). After 2 h incubation, the FP signal was recorded on a BMG Labtech PHERAstar plate reader (λex/em 480/520 nm). The relative loss of FP signal compared with reference controls was used to calculate the remaining enzyme activity.
# Parkinson's disease protein 7 (PARK7/DJ1), sequence (Q99497 whole entry, looked up): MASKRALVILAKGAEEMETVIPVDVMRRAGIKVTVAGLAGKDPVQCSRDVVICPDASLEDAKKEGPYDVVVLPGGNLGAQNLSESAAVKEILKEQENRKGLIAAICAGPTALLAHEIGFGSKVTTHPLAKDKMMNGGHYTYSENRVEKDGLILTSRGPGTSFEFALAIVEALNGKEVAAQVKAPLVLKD
row,SMILES,Inhibition % [%]
1,C=CC(=O)N1CCOCC1c1nnc(C(C)C)o1 (stereo not shown),10
2,Cc1ccn(S(=O)(=O)c2ccc(F)c(C)c2)n1,6.8
3,CS(=O)(=O)n1cc(N)cn1,10.7
4,C=CC(=O)N1CCC(N(C)C(=O)N(C)C)C1 (stereo not shown),28.7
5,O=C(CCl)N1CCc2ccccc21,-0.66
6,O=c1[nH]c(Cc2ccncc2)no1,6.48
7,O=C(NCc1ccccc1)N1CCCCC1C1OCCO1 (stereo not shown),6.92
8,O=C1NC(C2CC2)C1C1CC1 (stereo not shown),6.35
9,Nc1ccc2nc(S)ccc2c1,67.6
10,N#Cc1ncn(CCCOc2ccc(Cl)cc2)n1,9.73
11,C=CC(=O)Nc1ccc2sncc2c1,97.4
12,CNC1CCCN(C(=O)C=Cc2cncc(F)c2)C1 (stereo not shown),29.3
13,C=CC(=O)Nc1ccccc1CN1CCOCC1,8.41
14,Nc1cc(N)nc(S)n1,6.46
15,O=C(CCl)Nc1cc(F)cc(F)c1,14.6
16,C=CC(=O)NCCCC(=O)N1CCc2sccc2C1,10.7
17,O=C(CCl)Nc1cc2c(cc1[N+](=O)[O-])OCCCO2,3.15
18,CN(C)C(=O)c1ccc(NC(=O)CCl)cc1,44.1
19,O=C(CCl)NNC(=O)c1cc2c(s1)CCCC2,4.38
20,Cc1nc(C#N)c(N)nc1Cl,10.2
21,CC(C)N(C)C(=O)CCc1ccc(S(=O)(=O)F)cc1,4.68
22,CC(C)N1CCOC(CCl)C1 (stereo not shown),5.12
23,CC(=O)Nc1ccc(OC(=O)N2CCCC2)cc1,8.48
24,C=CC(=O)NCC1CCC=CO1 (stereo not shown),6.04
25,COc1ccc(CS)c(OC)c1,5.78
26,C=CC(=O)N1CCCC(n2ccc(C(=O)NC)n2)C1 (stereo not shown),8.31

row,SMILES,Inhibition % [%]
1,O=C(CCCCl)N1CCCCC1,2.86
2,CC(=O)Nc1nn(C)cc1S(=O)(=O)F,14.8
3,C=CC(=O)N1CCC(CN(C)Cc2scnc2C)C1 (stereo not shown),13.2
4,O=C(CS)Nc1ccccc1F,81.5
5,N#Cc1nccnc1SC1CCCC1,6.92
6,CN1C(=O)Cc2cc(C(=O)CCl)ccc21,83.4
7,C=CC(=O)Nc1cc(NC(=O)C2CCC2)ccc1F,19.5
8,Cc1cc(C(=O)CCl)c(C)n1-c1ccc2c(c1)OCCO2,63.9
9,Cc1cc(-n2c(C)cc(C(=O)CCl)c2C)no1,7.75
10,O=C(CCl)c1cn(-c2ccc(F)cc2)nn1,5.02
11,C=CC(=O)Nc1ccc2c(c1)N(C)CCO2,52.4
12,O=C(NCC1CCC(O)C1)c1cc(B(O)O)ccc1F (stereo not shown),1.49
13,C=CC(=O)N1CCS(=O)(=O)c2ccccc2C1,7.33
14,Cc1ccccc1CCNC(=O)Cn1cnc(C#N)n1,4.99
15,C=CC(=O)N1CC2(CCOCC2)C1C(C)C (stereo not shown),7.75
16,Cc1nc(C=CC(=O)N2CCc3sccc3C2)cs1,4.01
17,Cc1ccc(C(=O)O)cc1S(=O)(=O)F,99.4
18,N#CC(=Cc1ccc(Cl)cc1)C(=O)Nc1ccncc1,2.9
19,ClCCc1cscn1,5.31
20,O=S(=O)(F)CCc1ccccc1,4.21
21,Nc1cc2ccccc2nc1S,52
22,C=CC(=O)NCCN1C(=O)Cc2ccccc21,11
23,COc1ccc(S(=O)(=O)F)cc1C(=O)O,20.2
24,CC(C#N)NS(=O)(=O)c1ccc(S(=O)(=O)F)cc1 (stereo not shown),23.5
25,N#Cc1[nH]c2ccccc2c1N,72.9
26,C=CC(=O)NCCC(=O)N1c2ccccc2CCC1C (stereo not shown),5.89

row,SMILES,Inhibition % [%]
1,C=CC(=O)N1CC2(CCOCC2)c2ccccc21,7.61
2,CN(C(=O)CCl)C(c1ccccc1)c1ccccc1,6.29
3,O=C(c1cccs1)N1CCCC(CS(=O)(=O)F)C1 (stereo not shown),90.1
4,O=C(CCl)N1CCN(C(=O)c2cccs2)CC1,40.3
5,C=CC(=O)N(Cc1cncs1)C1CCN(C(C)=O)CC1,5.13
6,Cc1cc(B2OC(C)(C)C(C)(C)O2)cc(N)n1,5.05
7,N#Cc1ccc(Cl)cc1N1CCC(C2OCCO2)CC1,2.51
8,C=CC(=O)NC1CCCN(c2ccc(F)cc2C)C1 (stereo not shown),6.65
9,Nc1cccc(OC2CC(=O)N2)c1 (stereo not shown),18.6
10,Fc1ccc(C2=NOC(CCl)C2)cc1 (stereo not shown),-2.86
11,COc1ccc2nc(C#N)ccc2c1,3.18
12,O=S1(=O)C=CC(c2ccccc2)C1 (stereo not shown),12.1
13,C=CC(=O)N1CCC(C)(N2CCOCC2)CC1,10
14,O=S(=O)(F)Cc1ccccc1,8.98
15,O=C1CCC(=O)N1CC(=O)N1CCCc2ccccc21,10.8
16,CN(CCOc1ccccc1F)c1cccnc1C#N,40.3
17,C=CCNC(=O)C(C#N)=Cc1cccc(O)c1,4.34
18,N#CC(=Cc1cccc(Cl)c1Cl)C(N)=O,8.01
19,Cc1cc(C)n(S(=O)(=O)c2ccc(C)c(C)c2)n1,3.92
20,CCC1(CNS(=O)(=O)C=Cc2ccccc2)CCOCC1,6.07
21,CCOc1ccc(C(=O)CCl)cc1,84.9
22,Nc1ccc(S(=O)(=O)F)cc1,5.99
23,N#Cc1nc(F)ccc1O,55.2
24,N#CCCN(C(=O)CCl)c1ccccc1,14.9
25,O=C(CCCl)Nc1ccc2c(c1)CCC2,4.93
26,O=C(O)c1ccc(S(=O)(=O)F)c(Cl)c1,94.7

row,SMILES,Inhibition % [%]
1,CC1CN(C(=O)CN2CCSC2=O)C(C)CO1 (stereo not shown),4.59
2,O=C(Nc1ccccc1)c1cccnc1S,3.52
3,CC(=O)NCCc1ccc(C(=O)CCl)cc1,70.8
4,O=S(=O)(F)c1ccc(S(=O)(=O)Nc2ccccn2)cc1,5.71
5,CCOc1cc(C)c(Cl)cc1S(=O)(=O)n1cnc(C)c1,5.28
6,O=C(N1CCc2[nH]c3ccccc3c2C1)n1ccnc1,52.4
7,Clc1ccc(Cl)c(OCC2CO2)c1 (stereo not shown),5.37
8,CN1Cc2cc(C(=O)CCl)ccc2NC1=O,11.5
9,CN(C)CCCn1c(S)nc2ccccc2c1=O,5.79
10,CC(=O)NCc1ccc(C(=O)CCl)o1,92.2
11,O=c1c2ccccc2nc(S)n1CCS,7.43
12,O=C(CCl)Nc1ccc(I)cc1,93.2
13,C=CC(=O)NCCC1CCOC1 (stereo not shown),4.58
14,CC(=O)c1ccc(NC(=O)CCl)cc1,45.4
15,CCc1cccc(NC(=O)CCl)c1,14.1
16,O=C(CC1SC(=O)NC1=O)Nc1ccc(Cl)cc1 (stereo not shown),95.7
17,COc1ccc(NC(=O)CCl)c([N+](=O)[O-])c1,10.4
18,COC1CCN(c2nc(C#N)ccc2C)CC1,71.3
19,O=C(O)c1cccnc1S,5.3
20,CC(F)(F)C1(C(=O)Nc2cccc(S(=O)(=O)F)c2)CC1,95.7
21,C=CC(=O)N1CCN(C(=O)c2cccc(Cl)c2)CC1,4.01
22,Cc1ccc(CN(C)C(=O)CCl)cc1,68.9
23,O=C(O)C=CC(=O)Nc1ccc(F)cc1,7.34
24,O=C(CCl)NCc1ccc(N2CCCC2)cc1,0.611
25,O=C(O)c1csc(NS(=O)(=O)C=Cc2ccccc2)c1,62.5
26,Cc1ncsc1C=C(C#N)C(=O)NCCc1ccccc1,6.72

row,SMILES,Inhibition % [%]
1,O=C(CCl)Nc1ccc2c(c1)OCCO2,55
2,O=C(CCl)N1CCNC1=O,78
3,CN(C)S(=O)(=O)c1ccc2c(c1)CCCN2C(=O)CCl,8.14
4,CC(C)CC(=O)NNS(=O)(=O)c1ccc(S(=O)(=O)F)cc1,30.6
5,O=S(=O)(F)CCSc1nnc2ccccn12,53.9
6,C=CC(=O)NCC1CCSCC1,2.54
7,O=C(CCCl)Nc1ccccc1F,6.72
8,COc1ccc(CN2CCN(C(=O)CCl)CC2)cc1.Cl,10.6
9,O=S(=O)(F)CCSc1nnc2sc3ccccc3n12,7.67
10,O=C(CCl)c1ccc(F)cc1F,18.5
11,C=CC(=O)NC1CC(OC)C1(C)C (stereo not shown),-3.29
12,Cn1cc(S(=O)(=O)Oc2cnc3ccccc3c2)cn1,6.55
13,Cc1ccc(C=CS(=O)(=O)Nc2ccnn2C(C)C)cc1,13
14,Cc1nccn1CC1CCCN1c1ccc(C#N)nc1 (stereo not shown),0.293
15,CC(c1ccc(F)cc1)N(C)C(=O)CCl (stereo not shown),96.3
16,CC1(C)OB(c2cccc3occc23)OC1(C)C,10.2
17,O=C(CCl)NC(=O)c1ccc(Cl)cc1,19.6
18,CCn1nc(C)c(C(=O)Nc2cccc(S(=O)(=O)F)c2)c1Cl,8.14
19,CCc1nn(C)cc1NS(=O)(=O)c1cccc(S(=O)(=O)F)c1,95.4
20,CN(CC(=O)Nc1ncc(S(=O)(=O)F)s1)S(C)(=O)=O,9.17
21,Cc1nc(-c2ccco2)nc(S)c1C(=O)O,1.46
22,C=CC(=O)N1CCC2(CCSCC2)CC1,5.26
23,CCN(c1ccc(C(=O)CCl)cc1)S(C)(=O)=O,95.1
24,C=CC(=O)NCc1cc2n(n1)CCC2,10.7
25,COc1ccc(CN(C(=O)CCl)C2CC2)cc1,15.6
26,O=C(CCCl)Nc1ccc(Cl)cc1,9.16
